Assay outcomes deposited in PubChem BioAssay by several laboratories.
697 NFkB inh – inhibitors of PMA/ionomycin-induced NF-kB reporter, 697 cells, primary screen, B-cell NF-kB inhibitor project, cell-based, luminescence, uHTS | 697 B-cell NF-kB luciferase reporter, 16 h | inhibition, % at 4 µM | 330,000 tested, 0.33% active; in the data active = inhibition above about 35%
LMP1 NFkB inh – EBV LMP1-driven NF-kappaB luciferase reporter inhibitors, primary screen, cell-based, luminescence, single point; 350,000 tested, 0.69% active; inhibition, % at 12.5 µM; LMP1-induced NF-kappaB luciferase reporter cells; AID 504558, 2011; in the data active = inhibition above about 41%; inconclusive = no clear call, values can overlap the other calls
Gli-Sufu antag – Gli-Sufu pathway antagonists, primary screen, luciferase luminescence, Sufu-KO-LIGHT cells, uHTS. Sufu-KO-LIGHT fibroblasts, Gli luciferase reporter luminescence. inhibition, % at 5 µM. AID 588413, 2011. 340,000 tested, 0.74% active;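 active = inhibition above about 55%, limit read from the data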
MITF TRPM1 inh – inhibitors of MITF-dependent TRPM1 promoter reporter, primary screen, cell-based, SK-MEL-5, single point, luciferase. SK-MEL-5 TRPM1 promoter luciferase, 24 h. inhibition, % at 12.5 µM. 330,000 tested, 0.83% active;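 active = mean inhibition across replicates of 60% or more, whatever share of single replicates reaches that level; inconclusive = some that reach 60%, reason not given; inactive = mean inhibition across replicates below 60%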
Jurkat NFkB inh – inhibitors of induced NF-kB luciferase reporter, primary screen, TCR NF-kB activation inhibitor project, cell-based, luminescence, uHTS. Jurkat, PMA/ionomycin-induced NF-kB luciferase reporter. inhibition, % at 4 µM. 330,000 tested, 0.53% active. AID 435003, 2010; in the data active = inhibition above about 50%
Shn3 3UTR inh – reduction of Shn3 3'UTR firefly luciferase signal, primary screen, Schnurri-3 inhibitor project, cell-based, Clone20 osteoblasts, set 2 | 360,000 tested, 0.52% active | inhibition, % at 12.5 µM | Clone20 osteoblast Shn3 3'UTR firefly luciferase, 24 h | AID 588674, 2011;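 active = mean inhibition of at least 75% with every replicate also reaching 75%; inconclusive = mean inhibition at least 75% but some replicate below; inactive = mean inhibition below 75%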
Jurkat NFkB conf – PMA/ionomycin-induced NF-kB reporter inhibitors, Jurkat retest, confirmation, T-cell NF-kB inhibitor project, cell-based, luminescence, single concentration. shares compounds with Jurkat NFkB inh. Jurkat NF-kB luciferase, 16 h. inhibition, % at 4 µM. 2,700 tested, 27% active. AID 435020, 2010;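 active = inhibition reaching about 45% at 4 µM in either replicate, limit read from the data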
Each line names hits and unclear results; the compound was inactive in the other large screens (follow-up assays come after a bar, where shown). Only some compounds are listed: those with a hit (about 2.3% of all), similar ones and a draw of the others.

CCCCOc1ccc(Br)cc1/C(C)=N/NC1=NCCN1	MITF TRPM1 inh 82, Jurkat NFkB inh 76, Shn3 3UTR inh 88 | Jurkat NFkB conf 53
CCCn1c(SCC(=O)NC(=O)Nc2ccc(C)cc2C)n[nH]c1=O	none
COc1ccc2c(c1OC)C(=O)N1c3ccccc3C(=O)N(c3ccccc3)C21 (configuration not stated)	Jurkat NFkB inh 54 | Jurkat NFkB conf inactive
CCc1cccc(NC(=O)c2cnn(-c3ccccc3)c2C)c1	none
O=C(COc1ccccc1Cl)Nc1ccc(Cl)cn1	none | Jurkat NFkB conf inactive
CCN(CC)c1ccc(-c2nn3c(-c4ccccc4OC)nnc3s2)cc1	Jurkat NFkB inh 79 | Jurkat NFkB conf 64
CCC1CCCCN1CCCNC(=O)C1CCN(Cc2nc(-c3ccc(Cl)cc3)oc2C)CC1 (configuration not stated)	MITF TRPM1 inh 99.5, Jurkat NFkB inh 55.6 | Jurkat NFkB conf inactive
Cc1nnc2n(Cc3ccccc3)c(=O)c3c4c(sc3n12)COC(C)(C)C4	none
CC1=CC(=O)C=C(C)C1=NOC(=O)/C=C\c1ccccc1	none
COC(=O)c1[nH]c2c(c1C)C(=O)CC(c1cccc(OC)c1)C2 (configuration not stated)	Jurkat NFkB inh 62.5 | Jurkat NFkB conf 55.5
Cc1sc(NC(=O)c2ccco2)nc1-c1ccccc1	none | Jurkat NFkB conf inactive
COc1ccc(/C=N\NS(=O)(=O)c2ccc(C)cc2)cc1COc1ccccc1[N+](=O)[O-]	none
CC1CCN(c2ccc3nnc(CCC(=O)NCCCOC(C)C)n3n2)CC1	none
COc1cccc(NC(=O)c2cc(=O)c3ccccc3o2)c1	none
Cc1cccc2c(C(=O)N3CCN(c4ccccc4)CC3)cc(-c3ccncc3)nc12	Jurkat NFkB inh 60 | Jurkat NFkB conf inactive
CCOc1cc(/C=N/N=C(/N)c2nonc2N)cc(Br)c1OCc1ccc(Cl)cc1	none
CCC(=O)N/C(N)=N/c1nc2ccccc2o1	none
CCn1ncc(C2=NOC(C(=O)NCc3ccccc3)C2)c1C (configuration not stated)	Jurkat NFkB inh 74 | Jurkat NFkB conf inactive
O=C(CC(NC(=O)c1ccccc1)c1ccccc1)NCc1ccccc1 (configuration not stated)	none
O=C(CCCCCNS(=O)(=O)c1ccc(Br)cc1)NCCN1CCOCC1	none
CCOC(=O)c1ccc(NC(=O)N2CCc3ccccc32)cc1	none | Jurkat NFkB conf inactive
CC(OC(=O)c1ccc2c(c1)OCCO2)C(=O)c1ccccc1 (configuration not stated)	none | Jurkat NFkB conf inactive
COc1cccc(NC(=O)c2cc3ccccc3o/c2=N\O)c1	none | Jurkat NFkB conf inactive
CN(C)c1ccc(C=Nc2ccccc2C(N)=O)cc1	none
NCCCNc1nc(N)c([N+](=O)[O-])c(NC2CCCCC2)n1	MITF TRPM1 inh 74, Jurkat NFkB inh 91 | Jurkat NFkB conf inactive
COc1ccc(C)cc1S(=O)(=O)N(CC(=O)Nc1ccc2c(c1)OCCO2)Cc1ccccc1	none
Cc1ccc(C(=O)NC2CCC(C)CC2)s1 (configuration not stated)	none | Jurkat NFkB conf inactive
CCC(C)(C)NC(=O)C(c1ccc(C)cc1)N(Cc1ccco1)C(=O)Cn1nnc2ccccc21 (configuration not stated)	none
CCC(=O)Nc1cc(OC)c(NC(=S)Nc2ccccc2CC)cc1OC	none (no result: 697 NFkB inh, Gli-Sufu antag, MITF TRPM1 inh, Jurkat NFkB inh)
CN1CCCC1CCNc1ccc2c(=O)c3ccccc3oc2c1 (configuration not stated)	none | Jurkat NFkB conf inactive
Cc1cc(=O)[nH]c(SCC(=O)c2ccc3c(c2)NC(=O)CO3)n1	none
CC(=O)NCCC(=O)Nc1cc(F)ccc1C	none
Cc1cccc(NC(=O)c2cc3ccccc3oc2=O)c1	none | Jurkat NFkB conf inactive
CCNC(=O)CC1C(=O)N(c2ccc(C)cc2)C(=O)N1CCc1ccc(OC)c(OC)c1 (configuration not stated)	none
Nc1cccc2nc3ccccc3cc12	MITF TRPM1 inh 85, Jurkat NFkB inh 62 | Jurkat NFkB conf inactive
COc1cccc(-c2cc(C(=O)NC3CCCC3)no2)c1	none | Jurkat NFkB conf inactive
COc1ccc(C(=O)NNC(=S)Nc2ccccc2)cc1	none | Jurkat NFkB conf inactive
COc1cccc(NC(=O)c2cnn(-c3ccccc3)c2C)c1	none | Jurkat NFkB conf inactive
O=C(O)/C=C/C(=O)Nc1ccc(Oc2ncnc3cc(Cl)ccc23)nc1	none (no result: LMP1 NFkB inh, MITF TRPM1 inh, Shn3 3UTR inh)
CCOC(=O)c1sc(=NC(=O)c2ccc(Cl)s2)n(C)c1C	none | Jurkat NFkB conf inactive
O=[N+]([O-])c1ccc(O)c(/C=N/Nc2ccc(Cl)nn2)c1	Gli-Sufu antag 86.1, Jurkat NFkB inh 53.4 | Jurkat NFkB conf 78.2
Fc1cccc(F)c1CSc1nc2ccccc2[nH]1	none | Jurkat NFkB conf inactive
O=C(O)CCN(Cc1ccccc1)S(=O)(=O)c1ccc(Cl)cc1F	none
Oc1ccc(Nc2nc3ccccc3nc2Nc2ccc(O)cc2)cc1	MITF TRPM1 inh 65.8, Jurkat NFkB inh 84.1 | Jurkat NFkB conf 54.4
CCOc1cc(NS(=O)(=O)CC)c(OCC)cc1NC(=O)c1ccco1	none
Cc1onc(-c2c(F)cccc2Cl)c1C(=O)Nc1ccc(S(=O)(=O)Nc2ncccn2)cc1	none (no result: 697 NFkB inh, Jurkat NFkB inh)
CCOc1ccc2nc(N3CCCCCC3)sc2c1	none | Jurkat NFkB conf inactive
O=C(Nc1ccon1)c1cc2c(s1)CCCC2	none | Jurkat NFkB conf inactive
CC(=NCCc1c(C)[nH]c2ccc(C)cc12)C1=C(O)CC(c2ccccc2)CC1=O (configuration not stated)	Jurkat NFkB inh 56 | Jurkat NFkB conf inactive
NC(=O)c1cc(S(=O)(=O)NCc2ccc(Br)cc2)cs1	none
Nc1ccc(C#Cc2ccccc2)cc1	none
COc1cc(NC(=O)CSc2ncnc3sc4c(c23)CCC(C)C4)c(C(=O)O)cc1OC (configuration not stated)	none
Cc1ccc(NC(=O)c2cc3ccccc3o2)nc1	none | Jurkat NFkB conf inactive
O=C(Nc1ccccc1)c1nc2ccccc2s1	none | Jurkat NFkB conf inactive
O=c1cc(CN2CCN(c3cccc(Cl)c3)CC2)c2cc(O)c(-c3ccccc3)cc2o1	none
CCc1ccc(OCC(O)CN2CCCC2)cc1 (configuration not stated)	none
CCC1CCCCN1S(=O)(=O)c1ccc(C(=O)Nc2nnc(-c3ccccc3Cl)o2)cc1 (configuration not stated)	none
O=C1CSC(=Nc2ccccc2)N1	none
CC(C)(C)C(=O)N/C(N)=N/c1nc2ccccc2o1	none | Jurkat NFkB conf inactive
CCOc1ccc(C(C)=O)cc1COc1cccnc1[N+](=O)[O-]	LMP1 NFkB inh 51, Jurkat NFkB inh 54 | Jurkat NFkB conf inactive
O=C(NCc1ccco1)c1ccc(Br)s1	none
Cc1cc2ncn(/N=C/c3ccc([N+](=O)[O-])s3)c2cc1C	none (no result: 697 NFkB inh, Jurkat NFkB inh)
N#C/C(=C\c1ccc(OCc2ccc(C(=O)O)cc2)cc1)C(=O)N1CCOCC1	LMP1 NFkB inh 83.8, MITF TRPM1 inh 84.6, Jurkat NFkB inh 65.8 | Jurkat NFkB conf 59.8
COc1ccccc1NC(=O)c1ccc2snnc2c1	none
